Experiments:
Details in all cases: concentration: 1 μM, replicates: in singlicate; n = 1
CDK3 = system: CDK3
CDK4-cyclinD1 = system: CDK4-cyclinD1
CDK4-cyclinD3 = system: CDK4-cyclinD3
CDK4 = system: CDK4
CDK5 = system: CDK5
CDK7 = system: CDK7
CDK8 = system: CDK8
CDK9 = system: CDK9
CDKL1 = system: CDKL1
CDKL2 = system: CDKL2
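Further: KINOMEscan kinase panel screen.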

Structure (SMILES)	%Inh (CDK3) [%]	%Inh (CDK4-cyclinD1) [%]	%Inh (CDK4-cyclinD3) [%]	%Inh (CDK4) [%]	%Inh (CDK5) [%]	%Inh (CDK7) [%]	%Inh (CDK8) [%]	%Inh (CDK9) [%]	%Inh (CDKL1) [%]	%Inh (CDKL2) [%]
COc1cc(Nc2ccnc3ccc(C(F)(F)F)cc23)cc(OC)c1OC [GW577382]	16	39	0	10	0	1	47	0	6	21
COc1ccc(-c2coc3ccc(-c4nnc(SCc5cccc(C#N)c5)o4)cc23)cc1	0	0	0	0	18	9	0	0	5	0
Nc1ncnc2c1ncn2-c1cccc2ccccc12 [SKF-97184]	0	0	0	13	0	22	38	1	33	0
CCc1ccc(-c2ccc3c(c2)-c2nn(C)cc2S(=O)(=O)N3C)cc1	0	14	0	0	12	0	0	0	9	19
CCCNC(=O)Nc1ccc(Oc2ncnc3ccn(C)c23)cc1	0	0	0	20	19	0	0	0	0	4
CCCC(=O)Nc1n[nH]c2ncc(-c3cccc4ccccc34)cc12 [SB-642057]	51	0	37	0	0	0	7	0	10	0
Cc1nc(N(C)[C@H]2CN(C(=O)CC#N)CC[C@H]2C)c2cc[nH]c2n1	2	0	23	0	16	11	0	0	0	0
O=c1cc(N2CCOCC2)nc2n(Cc3ccc(F)c(Cl)c3)ccn12 [GSK2297099]	6	0	20	0	0	0	10	7	10	8
O=C(Nc1n[nH]c2nc(-c3ccccc3)c(Cl)cc12)C1CC1 [SB-734909]	0	0	0	9	0	15	3	0	41	35
Nc1nc(-c2ccccc2F)c(-c2ccnc3ccccc23)s1 [GW560459]	0	11	0	32	0	0	39	0	0	26
O=C(Nc1n[nH]c2cc(-c3ccccc3F)ccc12)C1CC1 [SB-733371]	7	0	0	0	0	0	0	0	11	79
CCC(=O)c1c(-c2ccccc2)c2cc(Cl)ccc2c(=O)n1Cc1ccc(C(=O)O)cc1	0	0	0	0	0	0	4	0	0	7
CCC(=O)c1c(-c2ccccc2)c2cc(Cl)ccc2c(=O)n1Cc1cc(C(=O)NC2CC2)n(C)n1	0	3	0	0	0	12	14	11	0	3
Cn1c(=O)c(F)c(Nc2ccc(I)cc2F)c2c(=O)n(OC[C@H](O)CO)cnc21	38	1	0	0	0	0	46	14	51	29
Nc1nc(N)c2nc(-c3ccccc3)[nH]c2n1 [SKF-12778]	1	20	0	0	5	7	23	0	0	2
COC(=O)c1c(-c2ccccc2)c2cc(Br)ccc2c(=O)n1Cc1ccc(S(C)(=O)=O)cc1	0	0	5	0	15	29	0	3	0	0
COc1ccc(-c2cc3c(C)nc(N)nc3n([C@H]3CC[C@H](O)CC3)c2=O)cn1	8	0	0	0	0	7	0	0	0	0
Nc1ncnc2c1ncn2-c1cccc(F)c1 [SKF-97560]	0	27	13	30	0	0	0	0	0	0

Structure (SMILES)	%Inh (CDK3) [%]	%Inh (CDK4-cyclinD1) [%]	%Inh (CDK4-cyclinD3) [%]	%Inh (CDK4) [%]	%Inh (CDK5) [%]	%Inh (CDK7) [%]	%Inh (CDK8) [%]	%Inh (CDK9) [%]	%Inh (CDKL1) [%]	%Inh (CDKL2) [%]
COc1cc2ncn(-c3cc(OCc4ccncc4)c(C(N)=O)s3)c2cc1OC [GSK336313]	10	0	18	0	0	2	0	0	5	15
CN1C(=O)C(Nc2ccccc2)=C(c2ccccc2)C1=O [SB-300079]	12	9	0	11	5	6	13	1	4	13
Nc1nccc2scc(-c3ccc4c(c3)CCN4C(=O)Cc3ccccc3)c12 [GSK2576924]	9	0	0	13	0	7	70	0	7	17
COc1ccc(Nc2nccc(N3CCC(NS(=O)(=O)c4ccc(NC(C)=O)cc4)C3)n2)cc1 (centres unmarked) [GSK1379729]	20	8	0	13	12	0	35	0	0	14
Cc1ccc(Oc2ccc(Nc3ncnc4cc[nH]c34)cc2C)cn1	0	4	0	29	9	40	0	10	1	0
CCC(=O)c1c(-c2ccccc2)c2cc(Cl)ccc2c(=O)n1Cc1cc(S(C)(=O)=O)n(CCC(C)(C)O)n1	2	0	20	0	10	38	0	17	10	0
COc1cc2ncn(-c3cc(OCc4ccc(S(C)(=O)=O)cc4)c(C(N)=O)s3)c2cc1OC [GW869979]	0	14	16	9	0	0	0	0	0	0
FC(F)(F)c1ccc(-c2ncn(CCCN3CCOCC3)c2-c2ccncc2)cc1 [SB-217780]	0	0	1	9	0	9	12	0	13	0
COc1cc2nccc(Nc3ccc(OCc4ccc(NC(C)=O)cc4)cc3)c2cc1OC.Cl [GW440135]	4	37	0	34	0	0	36	0	1	0
O=C(NCc1cccs1)c1cc(C(=O)c2c(Cl)cccc2Cl)c[nH]1 [GW823670]	15	0	0	0	0	0	16	0	8	0
Cl.NS(=O)(=O)c1cccc(Nc2cc(-c3ccc(F)cc3)n[nH]2)c1 [GW824645]	29	0	0	0	0	1	0	5	3	0
Nc1n[nH]c2ncc(-c3ccccc3)cc12 [SB-517081]	26	0	5	23	0	0	0	0	8	34
COc1cccc(-n2cnc3c(N)ncnc32)c1 [SKF-97416]	17	37	0	31	0	33	0	0	13	8
COc1cccc(C2=C(N(C)c3ccccc3)C(=O)NC2=O)c1 [SB-334865]	12	2	8	0	0	0	6	39	0	23
Cl.c1ccc(Cn2cnc3cc(Nc4ncnc5ccccc45)ccc32)cc1 [GW272142]	0	0	1	28	0	0	21	0	6	9
COC(=O)c1c(-c2ccccc2)c2cc(C)ccc2c(=O)n1Cc1ccccc1	0	0	0	0	0	0	5	0	4	0
O=C(NCCNc1ccnc(Nc2ccc(F)cc2)n1)Nc1ccc2c(c1)OCO2 [GSK1379882]	0	0	0	8	0	0	25	7	0	15

Reference: paper PMC5540273 (PLoS ONE, 2017)
